An excerpt weighted towards active compounds, which were near 3.7% of everything screened.
NOTCH agonist = NOTCH pathway agonism; NOTCH signaling luciferase reporter cells, luminescence; AID 434982; 0.4% of 15,000 active; activation, % at 2.5 µM; in the data active means activation above about 2.2%
S1P1 agonist = S1P1 (human) receptor agonism; activation, % at 4.5 µM; S1P1 agonist cell-based reporter assay; P21453; 1.5% of 16,000 active; in the data active means activation above about 80%
luminol inh ctr = luminol signal inhibition, Nox1 inhibitor counter-screen | inhibition, % at 6.7 µM | AID 1823 | HRP/luminol/H2O2 chemiluminescence counterscreen | 0.4% of 16,000 active; further: reference of the scale not given here
Nox1 inhibitor = human Nox1 inhibition; 0.81% of 16,000 active; AID 1792; HT29 cells, luminol chemiluminescence ROS; inhibition, % at 6.7 µM; Q9Y5S8
TLR4 MyD88 blk = inhibitors of human TLR4-MyD88 binding | Cell-based TLR4-MyD88 binding inhibition assay | O00206 | inhibition, % at 10 µM | 0.06% of 16,000 active; in the data active means inhibition above about 45%
KOR antag MB = blocks the human kappa opioid receptor, Maybridge compounds. OPRK1 cells, antagonist mode, fluorescence readout. P41145. inhibition, % at 9 µM. 0.4% of 16,000 active; in the data active means inhibition above about 50%
Starred values were filed as active, the others as inactive; · = no result given. Unless noted, no stated cut-off is given here; in the data, active means inhibition above about 75%; inactive means the rest.

SMILES	NOTCH agonist	S1P1 agonist	luminol inh ctr	Nox1 inhibitor	TLR4 MyD88 blk	KOR antag MB
Cc1c([N+](=O)[O-])cc2c(c1[N+](=O)[O-])C(C)(C)CC2(C)C	0.1	101.9*	1.4	-6.1	2.5	7.5
CC12C=CC(=O)C=C1CCC1C2CCC2(C)C(=O)CCC12 (stereo unspecified)	-0.2	2.0	1.1	-47.2	11.9	19.0
COc1cc2c(cc1OC)[C@@H]1C(=O)c3ccc4c(c3O[C@@H]1CO2)C[C@H](C(C)C)O4	-0.4	110.1*	-1.9	15.5	-11.4	-3.2
CN(C)Cc1c[nH]c2ccc(OCc3ccccc3)cc12	-0.4	1.7	-7.5	12.6	-8.9	24.1
O=[N+]([O-])/C=C/c1ccc(OCc2ccccc2)cc1	-0.5	22.3	2.7	-48.4	-6.5	62.2*
O=C1NC(=O)C(=Cc2ccc(O)cc2)C(=O)N1	·	-4.3	-17.8	-27.5	0.2	13.7
C#CC(C)(C)N=C(N)N[N+](=O)[O-]	-0.6	-20.5	-3.1	12.5	0.5	13.2
Nc1c([N+](=O)[O-])cncc1[N+](=O)[O-]	-0.3	111.5*	2.0	-95.7	6.3	19.9
Nc1ccncc1Br	-1.1	-23.4	-5.0	-17.7	-10.4	6.2
CNC(=O)Oc1ccc(-c2nc(CSc3ccc(Cl)cc3)cs2)cc1	0.2	40.1	101.7*	-27.2	4.2	11.9
